This is part of a sample that, as a whole, favours compounds with a hit. Of some 83,000 tested, about 20% had one in any assay.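 Plates (96-well) were seeded with cells, treated with compound at one concentration, and incubated for 48 hours before percent growth was determined.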 Values without a mark were called inactive. Active and inactive are the calls of the source. Rule for the calls: active = growth percent below 10; inactive = the rest.

Test systems include DU-145 prostate; K-562 leukemia; MALME-3M melanoma; MDA-MB-231 breast; RXF 393 renal; SF-268 CNS; SF-295 CNS; SF-539 CNS; UACC-257 melanoma; M14 melanoma; HCT-15 colon; HT29 colon; SNB-75 CNS; SNB-19 CNS; U251 CNS; PC-3 prostate; SK-MEL-5 melanoma; UACC-62 melanoma; LOX IMVI melanoma; SK-MEL-28 melanoma.
Common to all, as to assay: NCI-60 one-dose screen, 48 h (100 = growth as untreated, 0 = no growth, -100 = all killed)
Conditions in all cases: 10 µM unless noted

For the molecule `O=C(/C=C/c1ccc(Oc2ccc(Br)cc2)cc1)c1ccc(Br)cc1`, the growth in the assay on DU-145 prostate was 102%; with K-562 leukemia it was 91.8%; with MALME-3M melanoma it was 98%; in the assay with MDA-MB-231 breast, 101%; in the assay with RXF 393 renal, 100%; in the assay with SF-268 CNS, 101%. The growth in the assay with SF-295 CNS was 100%; with SF-539 CNS it was 102%; with UACC-257 melanoma, 98.1%; with M14 melanoma, 93.5%; in the assay with HCT-15 colon, 98.5%; in the assay on HT29 colon, 100%. The growth in the assay with SNB-75 CNS was 90.7%; in the assay on SNB-19 CNS, 97.6%; with U251 CNS, 95%; in the assay with PC-3 prostate, 100%; in the assay on SK-MEL-5 melanoma it was 102%; in the assay with UACC-62 melanoma, 91.4%. In addition, the growth is 96.2% with LOX IMVI melanoma and 105% in the assay with SK-MEL-28 melanoma.
For the molecule `C=C(C)[C@@H]1CCC[C@]2(C(=O)N3CCN(C)CC3)CC[C@]3(C)[C@@H](CC[C@@H]4[C@@]5(C)CC/C(=N\NC(=O)c6ccncc6)C(C)(C)[C@@H]5CC[C@]43C)[C@@H]12`, the growth in the assay on DU-145 prostate is 100%; with K-562 leukemia, 17.6%; in the assay with MALME-3M melanoma, 74.1%; in the assay with MDA-MB-231 breast, 66.8%; in the assay on RXF 393 renal, 99.7%; in the assay with SF-268 CNS, 84.2%. For the same molecule, the growth in the assay on SF-295 CNS was 104%; with SF-539 CNS, 104%; in the assay on UACC-257 melanoma, 103%; in the assay on M14 melanoma, 74.3%; with HCT-15 colon, 92.1%; in the assay on HT29 colon, 98.8%. In addition, the growth with SNB-75 CNS was 77.7%; in the assay with SNB-19 CNS it was 83.5%; in the assay with U251 CNS, 99.8%; in the assay on PC-3 prostate, 87%; in the assay with SK-MEL-5 melanoma, 92.9%; in the assay with UACC-62 melanoma it was 87.4%. Besides, the figures for the growth in the assay on LOX IMVI melanoma and in the assay on SK-MEL-28 melanoma were 89.3% and 95.5%, respectively.
For the molecule `COc1cccc(/C=C/C(=O)c2cccc(Nc3nc(Nc4ccccc4)nc(Nc4ccccc4)n3)c2)c1`, the growth is 85.5% with DU-145 prostate; 59.4% with K-562 leukemia; 107% in the assay on MALME-3M melanoma; 84.6% with MDA-MB-231 breast; -38.8% (active) with RXF 393 renal; 95.3% in the assay on SF-268 CNS. For the same molecule, the growth is 71.4% in the assay with SF-295 CNS; 96.5% in the assay on SF-539 CNS; 114% in the assay on UACC-257 melanoma; 89.4% in the assay on M14 melanoma; 73.4% in the assay on HCT-15 colon; 65.8% in the assay with HT29 colon. The growth in the assay on SNB-75 CNS was 71.8%; in the assay with SNB-19 CNS, 102%; with U251 CNS it was 53.8%; in the assay with PC-3 prostate, 73.5%; with SK-MEL-5 melanoma, 77.9%; with UACC-62 melanoma it was 92%. Also, the results for the growth with LOX IMVI melanoma and in the assay on SK-MEL-28 melanoma were 74.4% and 112%, respectively.
As for `CN1CCN(C(=O)[C@@]2(C)CC[C@]3(C)CC[C@]4(C)C(=CC[C@@H]5[C@@]6(C)CCC(=O)NC(C)(C)[C@@H]6CC[C@]54C)[C@@H]3C2)CC1`, the growth in the assay on DU-145 prostate was 86.7%; with K-562 leukemia it was 16%; with MALME-3M melanoma it was 19.8%; in the assay with MDA-MB-231 breast, 61.1%; with RXF 393 renal it was 35%; with SF-268 CNS, 63.1%. For the same molecule, the growth was 90.5% in the assay with SF-295 CNS; 43.9% with SF-539 CNS; -12.9% (active) in the assay with UACC-257 melanoma; 0.579% (active) in the assay with M14 melanoma; 30.3% in the assay on HCT-15 colon; 3.61% (active) with HT29 colon. Besides, the growth in the assay with SNB-75 CNS was 87.3%; in the assay on SNB-19 CNS, 79.4%; with U251 CNS, 40.4%; in the assay on PC-3 prostate, 27.4%; in the assay on SK-MEL-5 melanoma, -41% (active); in the assay with UACC-62 melanoma, 26.4%. The growth with LOX IMVI melanoma was 8.99% (active); with SK-MEL-28 melanoma, -6.92% (active).
Turning to `N#C/C(=C\c1ccc(-c2cccc(C(F)(F)F)c2)o1)c1ccccc1`, the growth is 102% with DU-145 prostate; 87.1% with K-562 leukemia; 96.4% in the assay on MALME-3M melanoma; 74.4% in the assay with MDA-MB-231 breast; 101% with RXF 393 renal; 107% in the assay on SF-268 CNS. Besides, the growth in the assay with SF-295 CNS is 89.1%; with SF-539 CNS it was 95.6%; in the assay with UACC-257 melanoma, 103%; in the assay on M14 melanoma it was 84.5%; with HCT-15 colon, 62.5%; with HT29 colon it was 86.3%. The growth in the assay with SNB-75 CNS was 85%; in the assay with SNB-19 CNS it was 99.1%; in the assay on U251 CNS, 100%; in the assay on PC-3 prostate it was 90.4%; in the assay on SK-MEL-5 melanoma, 92.6%; in the assay with UACC-62 melanoma, 71.4%. Further, the figures for the growth with LOX IMVI melanoma and with SK-MEL-28 melanoma were 86.5% and 98.4%, respectively.
`Cc1ccc2c(=O)cc(C(=O)Nc3sc4c(c3C(=O)NCc3cccnc3)CCCC4)oc2c1C`: the growth was 103% in the assay with DU-145 prostate; 96.4% in the assay with K-562 leukemia; 99.9% with MALME-3M melanoma; 96.9% in the assay with MDA-MB-231 breast; 116% with RXF 393 renal; 93.2% in the assay with SF-268 CNS. Moreover, the growth in the assay on SF-295 CNS was 102%; with SF-539 CNS it was 98.1%; with UACC-257 melanoma, 104%; in the assay on M14 melanoma, 104%; in the assay on HCT-15 colon, 103%; with HT29 colon it was 109%. Moreover, the growth in the assay on SNB-75 CNS is 91.7%; in the assay on SNB-19 CNS it was 96.1%; in the assay with U251 CNS, 104%; in the assay with PC-3 prostate, 99.2%; with SK-MEL-5 melanoma, 99.7%; in the assay with UACC-62 melanoma it was 96.6%. Also, the growth with LOX IMVI melanoma was 93.1%; in the assay with SK-MEL-28 melanoma, 104%.
For `O=C(Nc1ccccc1N1CCCC1=O)c1oc2ccc(F)cc2c1-c1cnn(-c2ccccc2)c1`, the growth in the assay with DU-145 prostate was 68.8% [50 µM]; with K-562 leukemia, 42.9% [50 µM]; with MALME-3M melanoma, 28.8% [50 µM]; in the assay with MDA-MB-231 breast it was 21.7% [50 µM]; in the assay with RXF 393 renal, 25.8% [50 µM]; in the assay with SF-268 CNS, 40.1% [50 µM]. In addition, the growth is 43.5% [50 µM] with SF-295 CNS; 30.8% [50 µM] in the assay with SF-539 CNS; 69.9% [50 µM] in the assay with UACC-257 melanoma; 77.7% [50 µM] with M14 melanoma; 44.9% [50 µM] in the assay with HCT-15 colon; 62.2% [50 µM] in the assay on HT29 colon. Moreover, the growth is 14.8% [50 µM] in the assay with SNB-75 CNS; 54.5% [50 µM] in the assay on SNB-19 CNS; 62.8% [50 µM] in the assay on U251 CNS; 39.7% [50 µM] in the assay on PC-3 prostate; 10.6% [50 µM] with SK-MEL-5 melanoma; 46.1% [50 µM] in the assay with UACC-62 melanoma. The growth with LOX IMVI melanoma is 42.2% [50 µM]; with SK-MEL-28 melanoma, 72% [50 µM].
With `CCOC(=O)CC1CSC(Nc2ccccc2)=N1` (stereo not given), the growth was 103% with DU-145 prostate; 96.4% in the assay on K-562 leukemia; 102% in the assay on MALME-3M melanoma; 105% with MDA-MB-231 breast; 114% in the assay with RXF 393 renal; 98.7% in the assay with SF-268 CNS. The growth in the assay on SF-295 CNS was 104%; with SF-539 CNS it was 105%; with UACC-257 melanoma, 97.9%; with M14 melanoma it was 103%; with HCT-15 colon, 107%; in the assay on HT29 colon, 96.8%. The growth was 99.7% in the assay on SNB-75 CNS; 104% in the assay on SNB-19 CNS; 99.5% with U251 CNS; 99.9% in the assay with PC-3 prostate; 103% in the assay with SK-MEL-5 melanoma; 99.7% in the assay with UACC-62 melanoma. Moreover, the figures for the growth in the assay with LOX IMVI melanoma and with SK-MEL-28 melanoma were 97.3% and 115%, respectively.

The values above are taken from PubChem BioAssay (NCI).
